Data: PubChem BioAssay (NCATS)
Values joined by “and” are separate entries in the source; they are usually repeats but may differ in a detail not shown here. Equal entries are not always repeated. Records with an inconclusive call do not appear. Active and inactive are the calls of the source. Unless noted, calls follow the shape of the full dose curve.

What was measured:
[1] = target: Bile acid receptor (Homo sapiens) (UniProt Q96RI1); experiment: qHTS assay for small molecule antagonists of farnesoid X receptor signaling (AID 588526); also: % is scaled to controls: 0 for no effect and ±100 for the full control effect
Summary of the method: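 Concentration-response titrations were fitted to the Hill equation for half-maximal inhibition and maximal response, with data normalised to 50 uM chenodeoxycholic acid and DMSO control wells. Cells: FXR-UAS-bla HEK293T, dialyzed FBS.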

[2] = target: Bile acid receptor (Homo sapiens) (UniProt Q96RI1); experiment: qHTS assay for small molecule agonists of farnesoid X receptor signaling (AID 588527); details: HEK293T FXR-UAS-bla, beta-lactamase ratio, 16 h; activation: stronger effect = higher value;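 also: series mostly up to about 77 µM; 0% = vehicle basal and 100% = reference agonist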
Summary of the method: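 FXR-UAS-bla HEK293T, 10% dialyzed FBS; cpds up to 92 uM titration, 16 h 37 C; CCF4 dye 2 h RT; fluorescence. Normalized to chenodeoxycholic acid 100 uM (100%) and DMSO (0%); Hill fit gives EC50, efficacy.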

[3] = target: Peroxisome proliferator-activated receptor delta (Homo sapiens) (UniProt Q03181); experiment: qHTS assay for small molecule agonists of peroxisome proliferator-activated receptor delta signaling (AID 588534);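 also: 0% = DMSO basal wells and 100% = positive control agonist at 10 µM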
Summary of the method: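 Cells carrying a PPAR-delta beta-lactamase reporter were treated with compounds for 18 h at 37 °C in agonist mode. CCF4 fluorescence was read after 2 h; EC50 and efficacy from Hill fits.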

[4] = qHTS assay for small molecule antagonists of peroxisome proliferator-activated receptor delta signaling (AID 588535; active = well fitted inhibition curve with a large enough effect in the signal ratio, with a control signal flat, not every such curve was filed as active; the % refers to the signal ratio;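 as to max response: cells co-treated with a PPAR-delta agonist as stimulator during compound exposure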); details: HEK293T PPARd-UAS-bla, beta-lactamase FRET ratio, 18 h; 460 nm channel
Summary of the method: (§1)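 Reporter: UAS-bla under PPAR-delta response element, HEK293T host. Medium: 2% charcoal/dextran FBS. Dosing: titration, 18 hrs, 37 C. Detection: CCF4, 2 hrs RT, 405 ex/460 and 530 em.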

[5] = target: Peroxisome proliferator-activated receptor delta (Homo sapiens) (UniProt Q03181); experiment: as above
Summary of the method: as §1

[6] = target: Retinoic acid receptor RXR-alpha (Homo sapiens) (UniProt P19793); experiment: qHTS assay for small molecule agonists of retinoid X receptor alpha signaling (AID 588544);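 also: 0% = DMSO basal wells and 100% = reference agonist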
[7] = target: Thyroid hormone receptor beta (Homo sapiens) (UniProt P10828); experiment: qHTS assay for small molecule agonists of thyroid hormone receptor beta signaling (AID 588545);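 also: 0% = DMSO only and 100% = 10 nM T3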
Summary of the method: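 TR-UAS-bla GripTite HEK 293 cells (2500/well, medium with 2% charcoal/dextran FBS) were treated in agonist mode for 18 h at 37 C, titrated. Beta-lactamase was read by CCF4 ratio after 2 h; normalized to 10 nM T3 (100%) and DMSO, Hill-fitted for EC50 and efficacy.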

[8] = qHTS assay for small molecule antagonists of retinoid X receptor alpha signaling (AID 588546; active = well fitted inhibition curve with a large enough effect in the signal ratio, with a control signal flat, not every such curve was filed as active; the % refers to the signal ratio;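 also: cells stimulated with 9-cis-retinoic acid as agonist; % is scaled to controls: 0 for no effect and ±100 for the full control effect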); details: HEK293T RXRa-UAS-bla, beta-lactamase ratio, antagonist mode; measured here: W530 green channel, cytotoxicity proxy
Summary of the method: (§2)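 Beta-lactamase reporter inhibition, read as CCF4 fluorescence ratio (ex 405, em 460/530 nm) after 2 h at RT. HEK293T UAS-bla cells, 2500/well, were stimulated with 9-cis-RA at 500 or 100 nM final alongside test compound for 18 h at 37 C.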

[9] = target: Retinoic acid receptor RXR-alpha (Homo sapiens) (UniProt P19793); experiment: as above; details: HEK293T RXRa-UAS-bla, beta-lactamase ratio, antagonist mode
Summary of the method: as §2

[10] = qHTS assay for small molecule activators of the p53 signaling pathway (AID 651743; active = well fitted activation curve with a large enough effect in the signal ratio, not every such curve was filed as active; the % refers to the signal ratio; also: series mostly up to about 92 µM; % of control where 0% means no effect); details: HCT-116 p53RE-bla, beta-lactamase FRET ratio, 16 h; activation: stronger effect = higher value
Summary of the method: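 Cell-based beta-lactamase reporter (p53 response elements, HCT-116 background). After a 5-hour preincubation, cells received compound for 16 hours at 37 C; substrate development ran 2 hours at room temperature.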

[11] = qHTS assay for small molecule activators of the nuclear factor-kappa B (NF-kB) signaling pathway (AID 651749; active = well fitted activation curve with a large enough effect in the signal ratio; the % refers to the signal ratio; also: series mostly up to about 77 µM; % of control where 0% means no effect); details: NF-kB-bla ME-180 cells, beta-lactamase FRET ratio, 16 h; activation: stronger effect = higher value
Summary of the method: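 Screening used 2,000 ME-180 reporter cells per well exposed to pinned compound (23 nL) or DMSO; after 16 hr at 37C, beta-lactamase expression under NF-kB control was assessed through FRET.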

[12] = qHTS assay for environmental chemicals that activate the Aryl hydrocarbon Receptor (AhR) signaling pathway (AID 651777; active = well fitted curve in the direction sought with a large enough effect; an effect the other way counts as inactive or inconclusive; also: nearly all actives have a fitted effect of over 15% in size; also: potency is read from the fitted curve at half-maximal effect; as to activation: % of control where 0% means no effect); details: 1A2-DRE human hepatoma cells, luciferase, 24 h; activation: stronger effect = higher value
Summary of the method: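 Measured luciferase activity, read 30 min after One-Glo addition at room temperature, from human hepatoma cells bearing a dioxin response element–CYP1A2 promoter reporter and exposed to compound for 24 hr at 37 C.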

[13] = target: Peroxisome proliferator-activated receptor alpha (Homo sapiens) (UniProt Q07869); experiment: qHTS assay for small molecule agonists of the peroxisome proliferator-activated receptor alpha (PPARalpha) signaling pathway (AID 651778; active = well fitted curve in the direction sought with a large enough effect; an effect the other way counts as inactive or inconclusive; also: % of control where 0% means no effect); details: PathHunter PPARalpha complementation, chemiluminescence, 6 h; max response: stronger effect = higher value
Summary of the method: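 Cells plated at 2,000/well and held overnight at 37 C, 5% CO2, then compound added by pin tool for 6 hr; after PathHunter detection reagent and 60 min at room temperature, chemiluminescence from enzyme complementation was read.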

[14] = qHTS assay for small molecule agonists of the antioxidant response element (ARE) signaling pathway measured by Nrf2-dependant transcriptional activity (AID 720636; active = well fitted curve in the direction sought with a large enough effect in the repeat runs; an effect the other way counts as inactive or inconclusive;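 also: HepG2 cells with an ARE-driven luciferase reporter; % of control where 0% means no effect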)
Summary of the method: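 In HepG2 cells engineered with an Nrf2-responsive luciferase gene, ARE induction was quantified as luminescence after 16 hr compound treatment at 37 C.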

[15] = qHTS assay for small molecule agonists of the antioxidant response element (ARE) signaling pathway measured by Nrf2-dependant transcriptional activity - cell viability counter screen (AID 720653; active = well fitted curve in the direction sought with a large enough effect in the repeat runs; an effect the other way counts as inactive or inconclusive; also: % is scaled to controls: 0 for no effect and ±100 for the full control effect); details: ARE-bla HepG2 viability, CellTiter-Glo ATP luminescence, 16 h; max response: stronger effect = lower value
Summary of the method: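 ARE-bla HepG2 cells (2,000/well) rested 5 hrs at 37C/5% CO2, then exposed to compounds in DMSO for 16 hrs. Viability was read in the same wells as intracellular ATP by luminescence, 30 min at room temperature after reagent addition.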

[16] = qHTS assay for cell viability of the p53RE-bla HCT-116 cell line (AID 743292; active = well fitted curve in the direction sought with a large enough effect; an effect the other way counts as inactive or inconclusive; also: nearly all actives have a fitted effect of over 55% in size; also: potency is read from the fitted curve at half-maximal effect)
Summary of the method: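 Intracellular ATP of p53RE-bla HCT-116 cells measured by luciferase luminescence following 16 h compound incubation at 37 C; DMSO-only wells served as vehicle controls.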

[17] = target: Nuclear receptor subfamily 1 group I member 2 (Rattus norvegicus) (UniProt Q9R1A7); experiment: qHTS assay for small molecule activators of the rat pregnane X receptor (rPXR) signaling pathway (AID 651751; call rule not given here; also: 0% is about no effect); details: rPXR reporter cells, luciferase (One-Glo), 24 h
[18] = target: Vitamin D3 receptor (Homo sapiens) (UniProt P11473); experiment: qHTS assay for small molecule antagonists of vitamin D receptor signaling (AID 588541);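 also: receptor activated by calcitriol during compound treatment; series mostly up to about 77 µM; % is scaled to controls: 0 for no effect and ±100 for the full control effect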
Summary of the method: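 VDR-UAS-bla HEK293T cells (2000/well, 2% charcoal-stripped FBS) were treated with titrated compounds plus 1-alpha,25-dihydroxyvitamin D3 (50 nM or 3 nM final) for 16 h at 37 C. CCF4 beta-lactamase fluorescence was read; Hill fits gave IC50.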

[19] = target: Vitamin D3 receptor (Homo sapiens) (UniProt P11473); experiment: qHTS assay for small molecule agonists of vitamin D receptor signaling (AID 588543);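 also: 0% = DMSO basal and 100% = reference agonist control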
Summary of the method: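 GeneBLAzer VDR-UAS-bla HEK293T cells in 2% charcoal-stripped FBS medium were dosed with compound titrations for 16 h at 37 °C; CCF4 β-lactamase readout (405 nm ex, 460/530 nm em). EC50 and efficacy from Hill fits, normalized to 50 nM calcitriol (100%) and DMSO (0%).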

[20] = qHTS assay for cell viability of HEK293 cells (AID 743288; active = well fitted curve in the direction sought with a large enough effect; an effect the other way counts as inactive or inconclusive; also: % is scaled to controls: 0 for no effect and ±100 for the full control effect; nearly all actives have a fitted effect of over 50% in size); details: ATP luminescence (CellTiter-Glo), 18 h; max response: stronger effect = lower value
Summary of the method: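 Parental HEK293 cells were seeded at 2,000 cells/well, rested at least 5 h at 37 C, then exposed to compounds in DMSO for 18 h at 37 C. Viability was read as ATP-dependent luciferase luminescence after 30 min at room temperature.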

Vitamin D3 receptor (Homo sapiens), sequence (P11473 whole entry, looked up): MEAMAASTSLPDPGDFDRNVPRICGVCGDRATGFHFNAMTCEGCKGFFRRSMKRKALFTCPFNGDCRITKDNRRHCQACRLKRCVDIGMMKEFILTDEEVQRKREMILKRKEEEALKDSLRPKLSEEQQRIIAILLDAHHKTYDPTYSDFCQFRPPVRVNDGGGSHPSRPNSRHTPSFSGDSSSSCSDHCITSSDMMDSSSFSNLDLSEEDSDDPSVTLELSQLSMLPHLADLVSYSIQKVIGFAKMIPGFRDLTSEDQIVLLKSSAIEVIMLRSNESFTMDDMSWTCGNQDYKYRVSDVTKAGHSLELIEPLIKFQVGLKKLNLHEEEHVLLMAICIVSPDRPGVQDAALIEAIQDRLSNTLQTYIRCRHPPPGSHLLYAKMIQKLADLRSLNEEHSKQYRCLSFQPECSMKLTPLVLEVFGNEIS
Bile acid receptor (Homo sapiens), sequence (Q96RI1 whole entry, looked up): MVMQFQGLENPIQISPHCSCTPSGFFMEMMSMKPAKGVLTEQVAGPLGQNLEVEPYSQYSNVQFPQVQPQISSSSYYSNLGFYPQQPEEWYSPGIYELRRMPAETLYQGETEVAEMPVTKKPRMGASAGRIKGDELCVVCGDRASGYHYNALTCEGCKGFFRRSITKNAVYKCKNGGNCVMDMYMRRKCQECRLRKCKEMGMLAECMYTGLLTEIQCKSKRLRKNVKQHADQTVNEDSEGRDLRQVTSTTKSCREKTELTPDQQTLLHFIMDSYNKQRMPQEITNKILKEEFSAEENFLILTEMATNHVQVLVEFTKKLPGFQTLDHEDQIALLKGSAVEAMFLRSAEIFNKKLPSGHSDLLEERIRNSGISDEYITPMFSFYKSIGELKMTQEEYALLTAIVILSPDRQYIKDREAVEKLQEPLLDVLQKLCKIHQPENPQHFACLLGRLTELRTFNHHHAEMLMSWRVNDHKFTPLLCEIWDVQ
Thyroid hormone receptor beta (Homo sapiens), sequence (P10828 whole entry, looked up): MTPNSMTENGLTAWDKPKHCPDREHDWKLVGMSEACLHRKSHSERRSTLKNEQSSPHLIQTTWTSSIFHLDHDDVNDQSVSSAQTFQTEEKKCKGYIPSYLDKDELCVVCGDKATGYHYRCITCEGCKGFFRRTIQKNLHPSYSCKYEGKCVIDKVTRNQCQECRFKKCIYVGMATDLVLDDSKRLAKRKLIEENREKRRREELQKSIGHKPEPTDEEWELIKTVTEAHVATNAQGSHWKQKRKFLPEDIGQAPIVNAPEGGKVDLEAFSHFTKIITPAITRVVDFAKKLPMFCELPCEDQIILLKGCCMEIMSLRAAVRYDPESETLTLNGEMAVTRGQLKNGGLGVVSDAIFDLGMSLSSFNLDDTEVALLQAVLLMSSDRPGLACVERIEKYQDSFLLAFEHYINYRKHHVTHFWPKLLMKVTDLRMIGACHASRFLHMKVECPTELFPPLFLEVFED
Nuclear receptor subfamily 1 group I member 2 (Rattus norvegicus), sequence (Q9R1A7 whole entry, looked up): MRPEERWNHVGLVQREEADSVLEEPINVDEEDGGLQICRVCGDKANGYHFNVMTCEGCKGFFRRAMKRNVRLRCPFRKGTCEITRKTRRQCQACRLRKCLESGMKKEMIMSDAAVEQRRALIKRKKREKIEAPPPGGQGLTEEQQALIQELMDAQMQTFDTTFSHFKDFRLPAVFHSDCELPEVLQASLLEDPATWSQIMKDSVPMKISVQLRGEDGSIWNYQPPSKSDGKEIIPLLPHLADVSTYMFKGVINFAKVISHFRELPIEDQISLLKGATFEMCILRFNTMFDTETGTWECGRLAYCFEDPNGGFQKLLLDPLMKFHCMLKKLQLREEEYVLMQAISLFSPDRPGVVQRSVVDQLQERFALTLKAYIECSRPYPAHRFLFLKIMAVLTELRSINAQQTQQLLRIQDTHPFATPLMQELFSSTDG
Peroxisome proliferator-activated receptor alpha (Homo sapiens), sequence (Q07869 whole entry, looked up): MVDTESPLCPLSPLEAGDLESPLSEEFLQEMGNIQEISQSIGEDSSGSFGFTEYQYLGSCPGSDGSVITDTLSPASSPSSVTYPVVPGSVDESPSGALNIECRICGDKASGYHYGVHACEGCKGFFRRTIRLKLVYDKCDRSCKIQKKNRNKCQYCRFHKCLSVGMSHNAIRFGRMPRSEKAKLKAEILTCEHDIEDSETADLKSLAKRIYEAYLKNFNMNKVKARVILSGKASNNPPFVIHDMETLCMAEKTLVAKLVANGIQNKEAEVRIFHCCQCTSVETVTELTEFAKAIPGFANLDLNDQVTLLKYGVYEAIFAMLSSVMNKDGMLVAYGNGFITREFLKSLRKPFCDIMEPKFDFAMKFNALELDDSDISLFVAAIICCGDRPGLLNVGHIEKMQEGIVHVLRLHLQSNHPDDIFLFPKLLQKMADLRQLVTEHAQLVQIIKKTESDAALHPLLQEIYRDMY
Retinoic acid receptor RXR-alpha (Homo sapiens), sequence (P19793 whole entry, looked up): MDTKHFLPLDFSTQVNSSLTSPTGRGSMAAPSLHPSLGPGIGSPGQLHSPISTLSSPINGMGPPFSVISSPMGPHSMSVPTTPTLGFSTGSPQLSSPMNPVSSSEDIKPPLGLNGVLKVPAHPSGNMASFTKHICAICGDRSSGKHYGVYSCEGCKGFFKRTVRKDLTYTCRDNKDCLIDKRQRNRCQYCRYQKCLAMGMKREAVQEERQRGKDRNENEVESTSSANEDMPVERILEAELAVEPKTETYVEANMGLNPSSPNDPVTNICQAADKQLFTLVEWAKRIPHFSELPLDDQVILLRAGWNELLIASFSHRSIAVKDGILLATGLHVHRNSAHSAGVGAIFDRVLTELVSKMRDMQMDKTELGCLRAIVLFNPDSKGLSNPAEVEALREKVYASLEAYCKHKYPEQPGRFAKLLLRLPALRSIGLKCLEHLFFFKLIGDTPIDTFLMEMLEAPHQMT
Peroxisome proliferator-activated receptor delta (Homo sapiens), sequence (Q03181 whole entry, looked up): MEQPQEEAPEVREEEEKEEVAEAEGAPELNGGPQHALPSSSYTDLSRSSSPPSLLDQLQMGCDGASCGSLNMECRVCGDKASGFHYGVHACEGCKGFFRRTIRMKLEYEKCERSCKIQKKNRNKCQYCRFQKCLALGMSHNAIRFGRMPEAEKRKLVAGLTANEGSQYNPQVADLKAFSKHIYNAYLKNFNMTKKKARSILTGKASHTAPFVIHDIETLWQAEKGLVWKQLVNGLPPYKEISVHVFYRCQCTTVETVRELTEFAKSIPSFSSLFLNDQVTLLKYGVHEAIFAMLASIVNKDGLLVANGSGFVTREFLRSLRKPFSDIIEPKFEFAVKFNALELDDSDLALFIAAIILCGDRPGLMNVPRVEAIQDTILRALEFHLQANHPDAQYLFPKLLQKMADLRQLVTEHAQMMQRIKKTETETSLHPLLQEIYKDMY

O=C1C=CC(=O)c2ccccc21
inactive: Potency [1] | activation [2] -2.25% | outcome [3] | Potency [5] | Potency [6] | Potency [7] | max response [9] -12.9% | activation [10] -3.99% | activation [11] -1.33% | max response [13] -1.22% | Potency [14] | max response [15] -8.11% | Potency [16] | max response [17] 2.78%
-18.7%: max response [4]
active: Potency [12] 15.8 µM
-1.96%: max response [8]

CCCOc1nn(C(=O)NS(=O)(=O)c2ccccc2C(=O)OC)c(=O)n1C
-18%: max response [8]
inactive: outcome [3] | Potency [5] | Potency [18] | outcome [19] | Potency [7] | max response [9] -2.92% | activation [10] 0.234% | activation [11] -2.67% | max response [13] 0.0457% | Potency [14] | max response [15] -11.6% | Potency [16] | max response [17] 4.67%
41%: max response [4]

c1ccc2c(c1)c1cccc3ccc4cccc2c4c31
inactive: activation [2] -3.29% and 7.3% | outcome [3] | outcome [19] | Potency [7] | Potency [14]

C[N+]1(C)CCCCC1
-14.2%: max response [4]
inactive: outcome [3] | Potency [5] | Potency [18] | outcome [19] | Potency [6] | Potency [7] | max response [9] 0.987% | activation [11] 0.391% | activation [12] 0.858% | max response [13] -0.937% | Potency [14] | max response [15] 4.82% | max response [20] -11.8% | Potency [16] | max response [17] 3.55%
-2.65%: max response [8]

CCOP(=S)(OCC)SC(CCl)N1C(=O)c2ccccc2C1=O (stereo not drawn)
3.14%: max response [8]
inactive: outcome [3] | Potency [5] | Potency [18] | outcome [19] | Potency [7] | max response [9] 7.55% | activation [10] -5.87% | activation [11] -1.92% | activation [12] 0.999% | max response [13] -0.704% | max response [15] -13.6% | max response [20] -5.75% | Potency [16]
51.4%: max response [4]

ClC1=C(Cl)[C@@]2(Cl)[C@H]3C[C@@H](Cl)[C@H](Cl)[C@H]3[C@@]1(Cl)C2(Cl)Cl
active: Potency [16] 50.1 µM
inactive: activation [2] -1.23% | Potency [18] | max response [15] -24.7%

O=[N+]([O-])c1ccc2ccc3cccc4ccc1c2c34
inactive: activation [2] -3.28% | outcome [19] | Potency [6] | Potency [7] | activation [12] 2.13% | max response [13] -0.269% | max response [15] -9.82% | max response [20] -25% | Potency [16] | max response [17] 3%
